SRC3 inh: inhibitors of human steroid receptor coactivator 3 (SRC3); Q9Y6Q9; HEK293 GAL4-SRC3 luciferase reporter, luminescence; inhibition, % at 3.6 µM; actives 0.17% (n = 360,000);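 active = inhibition above a per-campaign cutoff, the mean of all compounds plus 3 SD, cut at about 60% in these data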;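 also: 0% = DMSO-treated cells and 100% = gossypol-treated cells at 36 µM; higher means less SRC3-driven luciferase light from the GAL4 reporter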
COUP-TFII inh: NR2F2 (human) inhibition, primary screen | P24468 | HEK293T NGFI-A luciferase reporter, luminescence | inhibition, % at 8.6 µM | actives 0.7% (n = 370,000);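 active = inhibition above a per-plate cutoff, mean inhibition of test wells between control levels plus 3 SD, cut at about 38% in these data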;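 also: cells cotransfected with COUP-TFII expression vector driving the NGFI-A reporter; 0% = median of COUP-TF2 test wells and 100% = reporter-only cells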
NCOA1 inh: inhibits human SRC1 coactivator | Q15788 | HEK293 GAL4-SRC1 luciferase reporter, luminescence | inhibition, % at 3.6 µM | actives 0.12% (n = 360,000) | AID 588354;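 active = inhibition above the campaign mean plus 3 SD, with each screening campaign given its own cutoff, cut at about 60% in these data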;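 also: 0% = DMSO treated cells and 100% = gossypol at 36 µM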
SRC2 inh: inhibits human steroid receptor coactivator 2. HEK293 GAL4-SRC2 luciferase reporter, luminescence. inhibition, % at 9 µM. actives 0.17% (n = 370,000). Q15596;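 active = inhibition above the mean inhibition of all tested compounds plus 3 SD, set per campaign, cut at about 52% in these data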;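 also: 0% = DMSO treated cells and 100% = cells given Gossypol at 36 µM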
LRH-1 inv ag: inverse agonists of human LRH-1 (NR5A2); actives 0.13% (n = 360,000); HEK293T StAR-luciferase reporter, LRH-1 transfected, 24 h; O00482; AID 602396; inhibition, % at 3.6 µM;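 active = inhibition above the mean inhibition of all tested compounds plus 3 SD, cut at about 73% in these data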;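 also: 0% = DMSO wells and 100% = reporter-only cells lacking LRH-1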
GalR3 antagonist: blocks the human galanin receptor 3. AID 651719. inhibition, % at 3 µM. HEK293 GalR3-CNG cAMP membrane potential fluorescence; galR3 body fused to GalR1 C-terminus. actives 0.44% (n = 360,000);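 active = inhibition above the screen-wide average plus 3 SD, cut at about 13% in these data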;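 also: forskolin and galanin both at EC90 stimulate the cells; cAMP rise reported by CNG channel membrane potential dye signal; 0% = forskolin plus galanin with DMSO and 100% = forskolin alone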
VP16 Luc counter: VP16 inhibition counter-screen for COUP-TFII; inhibition, % at 8.5 µM; shares compounds with COUP-TFII inh; HEK293 Gal4-VP16 luciferase reporter, luminescence; AID 687007; actives 25% (n = 2,500); in the data active = inhibition above about 13%
NR2F2 inh conf: confirmation of human COUP-TFII (NR2F2) inhibitors; shares compounds with COUP-TFII inh; HEK293 NGFI-A luciferase reporter, luminescence; AID 687008; actives 45% (n = 2,500); inhibition, % at 8.5 µM;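 active = mean inhibition over three repeats above a set limit taken from the earlier primary screen, cut at about 38% in these data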;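 also: 100% = cells given the luciferase reporter alone without the COUP-TF2 vector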
Starred values were filed as active, the others as inactive; x = no result shown. Sampled rows, rich in hits. Any-hit rate of the full collection: about 1.1%.

SMILES | SRC3 inh | COUP-TFII inh | NCOA1 inh | SRC2 inh | LRH-1 inv ag | GalR3 antagonist | VP16 Luc counter | NR2F2 inh conf
CCCCS(=O)(=O)N1CCCc2nc(-c3ccc(OC)cc3)ccc21 | x | -12 | x | 4 | x | -8 | x | x
Cc1ccc(-c2noc(CCC(=O)NCC3CCCO3)n2)cc1 (stereo not drawn) | 5 | 1 | -6 | 24 | 2 | 1 | x | x
Cc1c(CCC(=O)N2CCC(C(=O)O)CC2)c(=O)oc2cc3oc4c(c3cc12)CCCC4 | -53 | 61* | -4 | 63* | -6 | -1 | 12 | 28
CC(C)N1CCc2c(sc(NC(=O)c3nc4ccccc4s3)c2C(N)=O)C1 | 23 | 38* | -5 | 31 | 24 | -5 | -9 | 6
CC(=O)C1(C(=O)Nc2cc(C)cc(C)c2)CC(c2ccccn2)=NO1 (stereo not drawn) | x | 11 | x | 17 | x | x | x | x
O=C(Cc1c(Cl)cccc1Cl)Nc1ccncc1Cl | 14 | 6 | 12 | 2 | 24 | -4 | x | x
Cc1cccc(-n2c(N)cc(=O)[nH]c2=S)c1 | -1 | -16 | 7 | 9 | 1 | -1 | x | x
CN(C(=O)c1cccc(NC(=O)Cc2ccc(NC(=O)C3CCCN(C(=O)CCc4ccccc4)C3)cc2)c1)C1CCCC1 (stereo not drawn) | 16 | 58* | 38 | -4 | 29 | -6 | 0 | 51*
Cc1cc(C)n2nc(CNS(=O)(=O)c3ccc(F)cc3)nc2n1 | 15 | -28 | 3 | -18 | -24 | x | x | x
COc1ccccc1OCc1ccc(C(=O)Nc2ccncc2)o1 | 32 | 39* | 10 | 8 | -2 | -5 | 3 | 16
CN(CC(=O)Nc1ccccc1Cl)C(=O)c1cccc(S(=O)(=O)N2CCN(Cc3ccccc3)CC2)c1 | 24 | 48* | 4 | 10 | 21 | 2 | 1 | 35
CCCCOc1ccc(C(=O)NC2CCCCN(Cc3cccc(C(F)(F)F)c3)C2=O)cc1 (stereo not drawn) | x | 26 | x | 32 | x | x | x | x
CC1CC(C)C[N+](=C2C=C(N3CCCC3)CC(C)(C)C2)C1 (stereo not drawn) | 54 | 62* | 34 | -1 | 65 | 28* | 15* | 59*
C=C1CC2(CC(c3ccccc3)OC(c3ccccc3)C2)OC1=O (stereo not drawn) | -18 | 46* | -6 | 50 | 5 | -7 | 8 | -2
CCOc1cc(/C=C2\COc3ccccc3C2=O)cc(Br)c1OCC(=O)N(C)C | 42 | 38* | 35 | 57* | 25 | -4 | 4 | 28
CCOC(=O)c1ccc2c(c1)n(CC)c(/C=C/N(C)c1ccccc1)[n+]2CC | 31 | 3 | 26 | -1 | 0 | -2 | x | x
CNc1nc(-c2ccccc2)c2sccc2n1 | -14 | -5 | -1 | 9 | 1 | -6 | x | x
COC(=O)C1(F)C(=O)NC(=O)NC1OC (stereo not drawn) | x | -3 | x | -17 | x | -5 | x | x
COc1ccc(S(=O)(=O)N2CCOC2CNC(=O)C(=O)NCCc2ccc(OC)c(OC)c2)cc1 (stereo not drawn) | 14 | 12 | 12 | 17 | 16 | -9 | x | x
CCOc1ccc(N(CC(=O)Nc2c(C)n(C)n(-c3ccccc3)c2=O)S(=O)(=O)c2cccs2)cc1 | x | 0 | x | -21 | x | x | x | x
O=C(Nc1cccc(C(F)(F)F)c1)c1ccc2sc([C@H]3C[C@H](O)[C@@H](CO)O3)nc2c1 | 13 | 58* | 15 | -7 | 12 | -4 | 3 | 24
Cc1nc2ccccc2c2oc(C(=O)N3CCC(N4CCCCC4)CC3)cc12 | 6 | x | 9 | x | -79 | x | x | x
CC(C)Cc1ccc(C(C)C(=O)Nc2ccccc2O)cc1 (stereo not drawn) | 15 | 49* | 13 | 33 | 34 | -1 | 7 | 50*
COC(=O)c1ccc(COc2cccc3c2CCN(Cc2cccc(C)c2)C3=O)o1 | 8 | 38* | -2 | -1 | -9 | -7 | -4 | -1
O=C(NC1CCCCN(Cc2cccc(C(F)(F)F)c2)C1=O)c1ccc(COc2ccccc2)cc1 (stereo not drawn) | x | 66* | x | 12 | x | x | 10 | 62*
SMILES | SRC3 inh | COUP-TFII inh | NCOA1 inh | SRC2 inh | LRH-1 inv ag | GalR3 antagonist | VP16 Luc counter | NR2F2 inh conf
Cc1ccc(CN[C@@H]2CC[C@@]34CCCN3C(=O)CCC[C@H]4C2)cc1 | x | -15 | x | x | x | x | x | x
COc1ccc(NC(=O)C2Cc3c(-c4ccccc4Oc4ccccc4)ccnc3O2)cc1OC (stereo not drawn) | 13 | 64* | 16 | 24 | 9 | -7 | -2 | 35
Cc1ccc(S(=O)(=O)N2CCCCC2)cc1NCC(=O)Nc1ccc(Br)cc1F | 9 | 55* | 9 | 18 | 19 | -2 | 1 | 27
COc1ccc2c(c1)c(C(C)=O)c(C)n2CCc1ccccc1 | 28 | 53* | 19 | 13 | 17 | -13 | 4 | 23
O=C(NCC(=O)N1CCN(C(c2ccccc2)c2ccccc2)CC1)c1ccccc1Br | -10 | 22 | 1 | 13 | 14 | 4 | x | x
COc1cc(C(=O)Oc2cccc(Nc3ncnc4ccccc34)c2)cc(OC)c1OC | 21 | 61* | 2 | -1 | 22 | -6 | -4 | 49*
CCc1ccc(CNC(=O)c2cc3c(C)nc4ccccc4c3o2)cc1 | 6 | 51* | 2 | 41 | 14 | x | 6 | 37
Cc1cccc(Nc2c3c(nc4ncnn24)CCC3)c1 | -12 | 1 | 11 | 2 | 17 | 5 | x | x
Cc1nc2ccccn2c1C(=O)/C=C/c1ccc(F)cc1 | -8 | -3 | -27 | -46 | -68 | 3 | x | x
CC(C)(C)c1ccc(-c2noc(CCC(=O)NCc3ccco3)n2)cc1 | 15 | 38* | 3 | 63* | 37 | -7 | 25* | 57*
Cc1ccc(OCCCOc2ccc(Cl)cc2Cl)c([N+](=O)[O-])n1 | x | -3 | x | x | x | x | x | x
COc1ccc(N2C(=O)c3n[nH]c(C)c3C2c2ccccc2)cc1 (stereo not drawn) | x | -29 | x | 9 | x | -6 | x | x
CCCCCCCCCCOC(=O)Cn1c(COc2ccccc2OC)[n+](C)c2ccccc21 | 11 | 44* | 15 | -26 | 22 | 4 | 4 | 36
COc1ccc(C(=O)N2CCN(c3ncnc4c(-c5ccccc5)nsc34)CC2)cc1 | -34 | -13 | -5 | -17 | 12 | -8 | x | x
COC(=O)[C@H]1C[C@@]2(n3ccc4ccccc43)c3ccccc3N(S(=O)(=O)c3ccccc3)[C@H]2N1 | x | 8 | x | 5 | x | x | x | x
C#CCNC(=O)C[C@H]1C[C@@]2(C(=O)OC)C(=C[C@H](C(C)(C)C)O[C@@H]2C)N(CCc2ccc(OC)c(OC)c2)C1=O | x | -1 | x | -6 | x | -5 | x | x
CC(C)CN1C(=O)[C@]2(CC(=O)N(C)C2c2ccccc2)c2cc(-n3cc(C4=CCCCC4)nn3)ccc21 (stereo partly drawn) | x | 3 | x | 15 | x | x | x | x

Compound activity deposited in PubChem by The Scripps Research Institute Molecular Screening Center.
